A selection: hits, their analogues and other compounds. The true share with any hit is near 1.3%.
KCNH2 3.1 inh = blocks the human KCNH2 3.1 channel isoform; 340,000 tested, 0.95% active; AID 720553; U2OS KCNH2 3.1, thallium flux FluxOr; active compounds read low; activity change, % (tested at about 1.8 µM);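 active means maximum activity change below -70%; inconclusive means maximum activity change from -70% to -50%; inactive means maximum activity change above -50%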;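 further: thallium influx rate constant from kinetic fluorescence after stimulation buffer; on the % scale 0 is the no-effect control and ±100 the full control effect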
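We transduce U2OS cells with the mutant 3.1 virus, culture them overnight, load FluxOr with Red40 quencher for 45 min, then add stimulation buffer and read kinetically for 2 min to derive a normalized rate constant.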
TRPML1 inh = human mucolipin-1 channel inhibition; TRPML1-inducible cells, Ca2+ dye fluorescence, FDSS; active compounds read low; inhibition of EC80 agonist-evoked calcium signal; activity change, negative = inhibition, % (test concentration not listed); Q9GZU1; 390,000 tested, 0.02% active; in the data active means activity change below about -50%; inconclusive means between about -30% and that limit;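 further: stimulus is agonist 54-4 at its EC80 concentration; on the % scale 0 is the no-effect control and ±100 the full control effect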
Target sequence (Q9GZU1 whole entry, looked up): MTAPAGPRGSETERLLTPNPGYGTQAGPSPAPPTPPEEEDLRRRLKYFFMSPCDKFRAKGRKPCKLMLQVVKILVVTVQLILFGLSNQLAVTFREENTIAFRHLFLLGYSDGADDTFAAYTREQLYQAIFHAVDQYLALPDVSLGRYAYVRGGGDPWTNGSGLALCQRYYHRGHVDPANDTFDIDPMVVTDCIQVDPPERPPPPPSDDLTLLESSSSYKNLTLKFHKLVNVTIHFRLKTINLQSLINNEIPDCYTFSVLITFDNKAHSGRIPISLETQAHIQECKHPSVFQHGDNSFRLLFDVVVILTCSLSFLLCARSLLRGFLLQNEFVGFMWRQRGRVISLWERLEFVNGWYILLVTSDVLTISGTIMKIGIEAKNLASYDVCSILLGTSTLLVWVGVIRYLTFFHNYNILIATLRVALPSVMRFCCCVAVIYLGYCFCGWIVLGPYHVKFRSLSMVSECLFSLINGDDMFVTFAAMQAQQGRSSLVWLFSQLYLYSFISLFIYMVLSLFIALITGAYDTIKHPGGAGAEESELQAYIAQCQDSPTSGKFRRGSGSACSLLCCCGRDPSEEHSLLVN
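Calcium fluorescence in TRPML1-DL cells induced overnight with Tet: a 110 s read after compound pin addition, then a 110 s antagonist read after challenge with 54-4 at 4 uM final (EC80).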
TRPV1 PAM = potentiators of human vanilloid receptor 1 (TRPV1); Q8NER1; TRPV1-expressing cells, Fluo-8 calcium influx, capsaicin EC20 potentiation; potentiation, % at 8.33 µM; 320,000 tested, 0.02% active; AID 540277; in the data active means potentiation above about 80%; inconclusive means between about 30% and that limit; further: 0% is about no effect
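Cells expressing TRPV1 were dye-loaded with Fluo-8 and read kinetically: 10 s baseline, 3 min after compound (agonist portion), then 2 min after EC20 capsaicin (allosteric enhancer portion). Calcium-bound dye fluorescence at 480/520 nm.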
TRPML1 ag = human mucolipin-1 channel agonism. activation, % (concentration not given with the values). Q9GZU1. 410,000 tested, 0.12% active. TRPML1-expressing cells, Ca2+ dye fluorescence, FDSS; in the data active means activation above about 50%; inconclusive means mostly about 30% to 49%; further: 0% is about no effect
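In this qHTS format, compounds were pin-transferred onto Ca8-dye-loaded TRPML1-DL cells induced with Tet overnight, and intracellular Ca2+ fluorescence was recorded kinetically for 110 s after a 10 s baseline. A subsequent 4uM final 54-4 (EC80) addition followed by a second 110 s read served as the antagonist phase.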
hERG WT inh = blocks the wildtype human KCNH2 potassium channel. 340,000 tested, 0.37% active. Q12809. U2OS, BacMam KCNH2, thallium flux FluxOr; active compounds read low. activity change, % at 1.84 µM;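 active means maximum activity change below -70%; inconclusive means maximum activity change between -70% and -50%; inactive means maximum activity change above -50%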; further: on the % scale 0 is the no-effect control and ±100 the full control effect
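U2OS cells were transduced with wild-type KCNH2 virus (2.03 x 10^8 / mL) for 4 h at room temperature, then cultured overnight at 37 C. Thallium flux was read with FluxOr dye. Rate constants were normalized to DMSO controls.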
TRPV1 ag = human TRPV1 agonism. Q8NER1. TRPV1-expressing cells, Fluo-8 calcium influx, agonist mode. activation, % at 8.33 µM. 320,000 tested, 0.19% active; in the data active means activation above about 80%; inconclusive means between about 30% and that limit; further: 0% is about no effect
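Cells expressing TRPV1 were dye-loaded with Fluo-8 and read kinetically: 10 s baseline, 3 min after compound (agonist portion), then 2 min after EC20 capsaicin (allosteric enhancer portion). Calcium-bound dye fluorescence at 480/520 nm.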
* = called active by the depositor; ? = inconclusive; nt = no result given.

SMILES	KCNH2 3.1 inh	TRPML1 inh	TRPV1 PAM	TRPML1 ag	hERG WT inh	TRPV1 ag
CNC(=O)c1ccc(CN(C)CC(=O)Nc2ccccc2C(=O)NC2CC2)cc1	-72*	-14	-2	4	6	-3
Cc1ccccc1NC(=O)CCN1CCN(C)CC1	-32	3	-49	0	3	2
COc1cccc(CNC(=O)c2ccc(OCC(=O)N3CCOCC3)c(OC)c2)c1	-3	40	4	0	2	-1
Cc1cccc(-n2ncc3c(NCc4cccnc4)ncnc32)c1	-102*	-1	0	0	-13	4
Cc1ccnc2c(N)cccc12	nt	nt	nt	0	nt	nt
O=C1OC2(c3ccccc31)c1cc(I)c(O)c(I)c1Oc1c2cc(I)c(O)c1I	nt	nt	-23	nt	nt	88*
Clc1ccc(/C=C/c2ccnc3ccccc23)c(Cl)c1	nt	nt	nt	0	nt	nt
COc1ccccc1-n1cnc2cc(C(=O)NC3CCCC3)ccc21	-91*	3	3	0	-14	4
Cc1ccc2sc(N3CCN(C(=O)c4ccc([N+](=O)[O-])o4)CC3)nc2c1C	-201*	87	-8	0	-139*	28
O=C(CCN1CCN(C/C=C/c2ccccc2)CC1)Nc1ccccc1	-80*	6	-9	1	-27	2
CC(=O)C1=C(O)C(=O)N(c2cc(C(C)(C)C)on2)C1c1ccc(Br)cc1 (configuration not stated)	-82*	1	-5	0	2	0
CC(=O)N1CCc2c(sc3c2c(=O)n(CCc2ccccc2)c(=O)n3Cc2cccc(C)c2)C1	nt	58	nt	0	nt	nt
CC1(C)Cc2c(sc3c2c(N)nc(=S)n3Cc2ccc(Br)cc2)CO1	-104*	-7	5	1	?	-1
COc1cc2nc(N3CCCN(C)CC3)nc(OC3CCN(C)CC3)c2cc1OC	nt	nt	nt	-1	nt	nt
CCCCN(CCCC)CCNC(=O)c1cn(CC)c2ccc(S(=O)(=O)N(C)C3CCCCC3)cc2c1=O	-83*	6	-15	-1	-70*	?
Cc1c(N=c2scc(-c3ccccc3)n2C)c(=O)n(-c2ccccc2)n1C	-48	-7	95*	0	0	5
CCN1C(=NCc2cccc(Cl)c2)N[C@@H](c2cccc(C(F)(F)F)c2)C(C(=O)OC)=C1C	nt	nt	nt	2	nt	nt
O=C(CCC1N=C2c3ccccc3N=C(SCc3cccc(F)c3)N2C1=O)NCc1cccs1 (configuration not stated)	nt	24	nt	1	nt	nt
COc1ccc(CCNC(=O)COC(=O)C23CC4CC(CC(C4)C2)C3)cc1	-13	-11	-2	0	4	30
CC(C)=CCC/C(C)=C/COc1c2ccoc2cc2oc(=O)ccc12	nt	59	-9	0	nt	?
CCOc1ccc(NC(=O)CN2CCN(CC(=O)Nc3ccc(F)cc3F)CC2)cc1	nt	27	nt	2	nt	nt
Clc1ccccc1CN1CCN(CCCc2ccccc2)CC1	-78*	-11	-13	2	17	0
CSc1ccccc1NC(=O)COC(=O)Cc1ccsc1	-97*	-2	nt	0	1	nt
CC[N+](C)(C)c1ccc(/C=C/c2ccnc3ccccc23)cc1	nt	nt	nt	0	nt	nt
COc1cc(OC)c2c(-c3cccc(/C=C/c4ccc(F)cc4)c3)cc(=O)oc2c1	-19	4	nt	4	-153*	nt
SMILES	KCNH2 3.1 inh	TRPML1 inh	TRPV1 PAM	TRPML1 ag	hERG WT inh	TRPV1 ag
Cc1ccc(Sc2cc(C(=O)NCCCN(C)C)c3ccccc3n2)cc1	-42	1	-6	1	18	0
COc1ccc(CC2(CO)CCN(Cc3cnn(-c4ccc(F)cc4)c3)CC2)cc1	11	16	-10	1	13	13
CN(CC1CCN(CCc2cccc(C(F)(F)F)c2)CC1)C(=O)c1ccc(F)cc1	-79*	43	0	0	?	1
Cc1ccccc1/C(N)=N/OC(=O)N1c2ccccc2Sc2ccccc21	8	25	1	0	3	-8
C[C@H]1CN([C@@H](C)CO)C(=O)CCCn2nncc2CO[C@H]1CN(C)S(=O)(=O)c1cccc(F)c1	0	-65*	nt	0	1	nt
CCCCCCCCCC[n+]1ccc(/C=C/c2c(C)[nH]c3ccccc23)c2ccccc21	nt	nt	nt	3	nt	nt
Nc1[nH]c(=S)[nH]c(=O)c1N	nt	nt	nt	-1	nt	nt
C/C=C/c1ccc(OCC(O)CNCC(c2ccc(OC)cc2)N(C)C)c(OC)c1 (configuration not stated)	-73*	8	-5	1	-7	3
COc1ccc(C(=O)c2sc(Nc3cccc(OC)c3)c(C(=O)Nc3cccc(C)c3C)c2N)cc1	-33	-20	1	61*	-1	2
COc1ccc(Nc2cc(C(=O)NCCCN3CCOCC3)c3ccccc3n2)cc1	-7	-10	?	0	0	0
Cc1cc(C)n(-c2cc(N3CCN(S(=O)(=O)c4ccc(Br)cc4)CC3)ccc2[N+](=O)[O-])n1	-81*	-8	-11	2	-2	?
O=C(/C=C/c1ccc(Cl)cc1Cl)NC(=S)Nc1ccc(CN2CCOCC2)cc1	6	-5	3	-1	0	0
Nc1cc(=O)[nH]c(=O)n1-c1ccc(Cl)cc1	-10	-77*	16	-1	0	-4
CCCCCCC1CCC(C(=O)N2CCOCC2)CC1 (configuration not stated)	-4	-2	-17	1	nt	89*
CN1CCN(S(=O)(=O)c2ccc(N(C)Cc3ccc(OC(F)F)cc3)c([N+](=O)[O-])c2)CC1	-35	-9	2	53*	51	7
CN(C)c1cc2c3ccccc3ccc2c2ccccc12	nt	nt	nt	0	nt	nt
COc1cccc(-c2nc(SCC(=O)NCc3ccco3)c3c(=O)n(C)c(=O)n(C)c3n2)c1	nt	-18	nt	1	nt	nt
O=[N+]([O-])c1ccccc1CN1CCN(S(=O)(=O)Cc2ccccc2)CC1	7	-12	6	0	1	-11
CCOC(=O)C1(CCOc2ccccc2)CCN(Cc2ccc(-n3cccn3)cc2)CC1	-108*	8	0	5	-130*	-1
CCOc1ccc2nc(Cl)c(C3CC(c4ccco4)=NN3S(=O)(=O)c3ccccc3)cc2c1 (configuration not stated)	-71*	-14	1	1	-32	3
Cc1cccc(OCCC(=O)NO)c1	nt	nt	nt	0	nt	nt
Cc1[nH]c(SCC(=O)Nc2cc(C(N)=O)cc(C(N)=O)c2)nc1Cc1ccccc1	1	-17	nt	-1	2	nt
COc1cc(Cl)c(C)cc1NC(=O)CCCN1C(=O)C(c2ccccc2)Oc2cccnc21 (configuration not stated)	nt	35	nt	1	nt	nt
COc1ccccc1CNC(=O)C(=O)NCCC1CCCCN1S(=O)(=O)c1cccs1 (configuration not stated)	-2	3	8	0	9	3
